SW480 rerep – induces DNA re-replication in SW480 colon adenocarcinoma cells; Potency, µM (doses to about 46.1 µM), for the others: top-dose re-replication activation, most hits filed as activators; SW480 DNA re-replication, Hoechst DNA content imaging, 48 h; 340,000 compounds, 1.8% hits; AID 624297; further: % of control where 0% means no effect; nearly all actives have a fitted effect of over 55% in size
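250 cells/well; 23 nL cpd via pin tool; 48 hr, 37 C, 5% CO2; Hoechst 40 min; imager read of total nuclear intensity, ex 405/em 500-530 nm.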
RORgamma inh – inhibitors of mouse ROR gamma transcriptional activity | 310,000 compounds, 5.4% hits | Drosophila S2 Gal4-RORgamma UAS-luciferase reporter, 20 h | Potency, µM (series often up to 53.6 µM), without a hit: top-dose activity change, negative = inhibition, most hits filed as inhibitors | AID 2551; further: on the % scale 0 is the no-effect control and ±100 the full control effect; nearly all actives have a fitted effect of over 60% in size
Target sequence (P51450 whole entry, looked up, the tested form may be a part): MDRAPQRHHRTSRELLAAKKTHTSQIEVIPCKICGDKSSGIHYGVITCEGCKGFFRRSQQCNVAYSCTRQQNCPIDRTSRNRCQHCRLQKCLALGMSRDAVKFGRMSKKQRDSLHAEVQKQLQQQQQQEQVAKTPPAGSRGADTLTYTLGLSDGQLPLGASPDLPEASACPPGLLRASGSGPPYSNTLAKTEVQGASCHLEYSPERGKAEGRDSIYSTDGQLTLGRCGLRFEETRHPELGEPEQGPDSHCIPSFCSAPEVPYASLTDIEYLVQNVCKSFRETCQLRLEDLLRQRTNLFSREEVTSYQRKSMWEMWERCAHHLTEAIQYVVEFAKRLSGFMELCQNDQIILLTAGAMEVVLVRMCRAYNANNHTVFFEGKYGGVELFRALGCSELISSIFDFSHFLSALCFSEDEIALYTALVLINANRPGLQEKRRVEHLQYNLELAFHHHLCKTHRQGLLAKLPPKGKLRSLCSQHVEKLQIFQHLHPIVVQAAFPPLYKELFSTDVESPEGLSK
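ROR gamma transcriptional activity was tracked as Gal4-UAS luciferase output in stably transfected Drosophila Schneider cells, with compound added 1 hr before 700 uM copper sulfate induction and a 20 hr ambient-temperature incubation.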
MCF10A rerep – DNA re-replication induction in MCF 10a cells. MCF 10A DNA re-replication, Hoechst nuclear intensity, 48 h. Potency, µM (series often up to 46.1 µM), for the others: at the top dose activity, positive = re-replication, usual class: activators. 350,000 compounds, 2.9% hits. AID 624296; further: % of control where 0% means no effect; nearly all actives have a fitted effect of over 50% in size
KB-3-1 tox – KB-3-1 parental cell cytotoxicity; KB-3-1 viability, CellTiter-Glo ATP luminescence, 72 h; Potency, µM (highest dose often 46.1 µM), actives largely listed as cytotoxic; 400,000 compounds, 1.4% hits; AID 1347075; further: on the % scale 0 is the no-effect control and ±100 the full control effect; nearly all actives have a fitted effect of over 60% in size
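Cytotoxicity measured as CellTiter-Glo luminescence after 72 h at 37 C. Compound titrations were pinned onto drug-naive KB-3-1 parental adenocarcinoma cells grown in DMEM with 10% FBS, and normalized data fitted to concentration-response curves.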
VP16 counter – counter-screen for ROR gamma inhibitors: Gal4-VP16 reporter | 310,000 compounds, 3.5% hits | Potency, µM (series often up to 53.6 µM), for the others: at the top dose activity, negative = inhibition, usual class: inhibitors | Drosophila S2 Gal4-VP16 UAS-luciferase, luminescence, 20 h | AID 2546;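 further: Gal4-VP16 expression switched on by copper sulfate through the metallothionein promoter; on the % scale 0 is the no-effect control and ±100 the full control effect; nearly all actives have a fitted effect of over 50% in size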
KB-V1 cytotox – KB-V1 MDR subline cytotoxicity | KB-V1 MDR cells viability, CellTiter-Glo, 72 h | Potency, µM (titrated, usually from 46.1 µM), actives largely listed as cytotoxic | 400,000 compounds, 3.4% hits | AID 1347076; further: on the % scale 0 is the no-effect control and ±100 the full control effect; nearly all actives have a fitted effect of over 60% in size
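In this primary screen, KB-V1 cells overexpressing P-gp are incubated with library compounds (lowest to highest concentration) for 72 h at 37 degrees C before a luminescent ATP viability read.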
Active calls of the source: *; i = inactive; ? = inconclusive; nt = no result shown; ! = not active in a repeat; [ ] = another dose, or the depositor's remark. Shown are actives, neighbours in structure and some others; about 10% of the full set was active somewhere. The call rests on the fitted dose curve; in most records, active means well fitted curve in the direction sought with a large enough effect; inconclusive means small, poorly fitted or top-dose-only effect, or another doubt; inactive means no such curve, though single readings can be large; an effect the other way counts as inactive or inconclusive. Potency means the concentration at half of the fitted maximal effect.

SMILES | SW480 rerep | RORgamma inh | MCF10A rerep | KB-3-1 tox | VP16 counter | KB-V1 cytotox
COc1ccc(Br)cc1CNC(=O)CSc1cc(=O)n(C)c2ccccc12 | nt | nt | nt | i | nt | i
COc1ccc(NC(=O)c2oc3ccccc3c2NC(=O)C23CC4CC(CC(C4)C2)C3)c(OC)c1 | nt | nt | nt | 23µM* | nt | i
CCOc1ccc2nc(Nc3nc(CSc4nnnn4-c4ccccc4)cc(=O)[nH]3)nc(C)c2c1 | -12% | 3% | 15% | i | -1% | i
Fc1cccc(/C=N/NC(=S)Nc2ccccc2Cl)c1 | nt | 0.71µM* | 6% | i | 1µM* | i
COc1ccccc1/C=C/C=N/NC(=O)c1cc(-c2ccco2)[nH]n1 | 1% | 11µM* | ? | i | ? | ?
COc1ccc([N+](=O)[O-])cc1NC(=O)Nc1cccc(Cl)c1 | ? | 43% | 0% | 5.2µM* | ? | 2.9µM*
Cc1cccc(CN2C(=O)[C@H]3Cc4c([nH]c5ccccc45)C(C)(C)N3C2=O)c1 | ? | nt | 16µM* | ? | nt | ?
O=C(c1ccco1)N1CCN(C(=O)c2cnn3c2NC(c2cccs2)CC3C(F)(F)F)CC1 (stereo not given) | -3% | 25% | 6% | ? | -19% | i
COc1ccc(OC)c(C2C(C(=O)N3CCCCC3)=C(C)Nc3nc4ccccc4n32)c1 (stereo not given) | nt | nt | nt | i | nt | i
O=C1c2ccccc2-c2c1c1ccccc1c(=O)n2CCO | 24% | nt | ? | i | nt | 18µM*
COc1ccc2[nH]c(=O)c(CN(C(=O)c3cccc(Cl)c3)c3cccc(C)c3)cc2c1 | nt | nt | nt | i | nt | i
COc1cc(C(=O)NCC(c2ccco2)N2CCCC2)ccc1OCc1ccc(Cl)cc1Cl (stereo not given) | ? | nt | 18µM* | i | nt | ?
O=S1(=O)CC(N2CCSCC2)CN1Cc1cn(Cc2cccc(C(F)(F)F)c2)nn1 (stereo not given) | nt | nt | nt | ? | nt | i
Cc1ccc(S(=O)(=O)NNC(=O)c2c(O)c3ccccc3[nH]c2=O)cc1 | ? | -5% | 5.8µM* | i | 7% | 2.6µM*
Cc1ccn2cc(-c3ccc(NS(=O)(=O)c4ccccc4)cc3)nc2c1 | -44% | ? | ? | i | 21% | 16µM*
Cc1nc(NCc2ccccc2)c2nc(-c3ccccc3)n(C(C)CN(C)C)c2n1 (stereo not given) | nt | 11µM* | nt | nt | 18% | nt
Cc1cc(C(=O)OCC(=O)N2CCC(C)CC2)c2ccccc2n1 | -6% | nt | 0% | i | nt | i
COc1ccc(-c2cc(-c3ccc4c(c3)NC(=O)CO4)nc3c2COc2ccc(F)cc2-3)cc1 | nt | nt | nt | i | nt | i
COc1ccc(-c2c(C(C)=O)c(C)nc3sc4c(=N)n(N)cnc4c23)cc1 | ? | -11% | -56% | ? | -6% | 18µM*
CC(C)c1ccc(NC(=O)c2ccc3c(c2)C(=O)N(Cc2cccnc2)C3=O)cc1 | -1% | ? | 18% | i | 18µM* | i
Cc1ccc(/C=N/NC(=O)c2ccc(C(=O)N/N=C/c3ccc(C)s3)o2)s1 | -4% | 8.9µM* | ? | i | -21% | i
COCc1cc(C)nc2c1C(=O)NC(c1ccc(F)cc1)N2Cc1ccccc1 (stereo not given) | nt | nt | nt | i | nt | i
COc1cccc(OC)c1C(=O)NC(=S)N1CCCCC1c1cccnc1 (stereo not given) | -14% | 22µM* | 5% | i | -17% | i
CCOC(=O)COc1ccc(F)cc1C(=O)c1ccn2nc(-c3ccc(Cl)cc3)cc2n1 | nt | nt | nt | i | nt | ?
CCCC(=O)NC(c1cccs1)c1cc(Cl)c2cccnc2c1O (stereo not given) | 1.3µM* | 0.4µM* | 26% | ? | 0.5µM* | i
SMILES | SW480 rerep | RORgamma inh | MCF10A rerep | KB-3-1 tox | VP16 counter | KB-V1 cytotox
CCCCNC(=S)NNC(=O)c1csc(CC)c1 | -6% | ? | 8% | i | ? | i
C=CCn1c(O)c(N=NC(=S)Nc2ccc(OC)c(Cl)c2)c2ccccc21 | 5% | 2.8µM* | ? | ? | 4µM* | ?
CCC(C(=O)Nc1ccc(C(C)=O)cc1)n1cnc2nc3c(cc2c1=O)CCCC3 (stereo not given) | nt | nt | nt | i | nt | i
O=C(c1cccc2ccccc12)N1CCN(S(=O)(=O)c2ccccc2)CC1 | nt | nt | nt | i | nt | i
CC(=O)Nc1cccc(-c2cn3ccc(C)cc3n2)c1 | -14% | ? | -2% | i | ? | i
COc1ccc2nc(N=Nc3ccc(N(C)C)cc3)sc2c1 | 2% | 14µM* | -1% | 13µM* | 1.4µM* | ?
O=c1c(-c2cccs2)nc2cnc(N3CCNCC3)nc2n1C1CC1 | nt | -2% | nt | nt | ? | nt
COC(=O)C1(C)COP(=O)(Nc2ccc(OC)cc2)OC1 (stereo not given) | nt | nt | nt | i | nt | i
COc1ccc(OC)c(N2C(=O)CCCC2=O)c1 | -8% | 11µM* | ? | i | 2% | i
CC(C)(C)c1ccc(C(=O)NNc2ncnc3c2cnn3-c2ccccc2)cc1 | nt | nt | nt | i | nt | i
CC(=O)Nc1ccc(NC(=O)c2ccc(-c3ccnn3C)c3ccoc23)cc1 | nt | nt | nt | i | nt | i
CC1(C)CC(=O)c2c(O)c(-c3ccccc3)c(=O)n(-c3ccccc3)c2C1 | -10% | -19% | 13% | i | -2% | 13µM*
CC1CCCCN1C(=S)NC(=O)c1ccccc1 (stereo not given) | 4% | nt | 14% | i | nt | ?
CC/C(=N\NC(=S)NC(C)C)c1ccc(OC)c(OC)c1 | ? | 4.5µM* | 10% | i | 10µM* | ?
COc1cccc(CN(C(=O)c2oc3ccccc3c2C)C2CCS(=O)(=O)C2)c1 (stereo not given) | nt | nt | nt | i | nt | i
CCC(=O)OCC(=O)C1(OC(=O)CC)C(C)CC2C3CCC4=CC(=O)C=CC4(C)C3(Cl)C(O)CC21C (stereo not given) | nt | 27% | nt | nt | 0% | nt
Cc1ccc(/C=N/NC(=O)c2cccnc2)s1 | 2% | 18µM* | 1% | i | -81% | i
CC(C)Cn1c(=O)c2ccccc2n2c(SCC(=O)N3c4ccccc4CC3C)nnc12 (stereo not given) | 2% | 18%[10 µM] | 2% | i | 0% | 1.8µM*
CNC(=O)c1nnsc1S(=O)(=O)c1ccc(Cl)cc1 | 1µM* | 0.56µM* | 1.5µM* | ? | 0.4µM* | i
O[C@@](CCN1CCCCC1)(c1ccccc1)C1CCCCC1 | nt | 16%[16.9 µM] | nt | nt | 3%[17 µM] | nt
